Screening data as filed in PubChem BioAssay.
Beta apoptosis – blocks beta cell apoptosis. INS-1E cytokine-induced death, ATP luminescence, 48 h; percent of positive-control rescue, neutral wells zero. protection from apoptosis, % (concentration not given with the values). 300,000 tested, 0.8% active. AID 435005;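 active = Every replicate reaches about 75%, or at least half do and their mean reaches it too, limit read from the data; inconclusive = At least half of replicates reach the limit but their mean does not; inactive = Under half of replicates reach the limit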;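 also: 0% = cytokine-treated negative control wells and 100% = positive control rescue; higher means more ATP so stronger rescue from cytokine killing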
Jurkat NFkB inh – inhibitors of the PMA/ionomycin-induced NF-kB reporter in Jurkat cells. inhibition, % at 4 µM. PMA/ionomycin-induced NF-kB luciferase reporter, luminescence. 330,000 tested, 0.53% active; in the data active = inhibition above about 50%
Calb FLC – C. albicans growth modulation with fluconazole; C. albicans CaCi-2 (fluconazole-resistant clinical isolate) + fluconazole, Alamar Blue growth, 48 h; 300,000 tested, 0.57% active; AID 1979; growth inhibition, % (concentration not given with the values);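 active = growth inhibition above about 58% in most replicates, limit read from the data, passing the limit was not always enough; inconclusive = exactly half the replicates above a set limit; inactive = most replicates below a set limit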;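 also: all wells also contain fluconazole at 8 µg/ml as a sub-toxic cotreatment; 0% = median of DMSO wells and 100% = median of geldanamycin control wells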
697 NFkB inh – inhibitors of the PMA/ionomycin-induced NF-kB reporter in 697 B cells; 330,000 tested, 0.33% active; inhibition, % at 4 µM; 697 B-cell NF-kB luciferase reporter, 16 h; AID 435022; in the data active = inhibition above about 35%
Shn3 inh set2 – reduces Shn3 3'UTR luciferase signal in osteoblasts; inhibition, % at 12.5 µM; Clone20 osteoblast Shn3 3'UTR firefly luciferase, 24 h; 360,000 tested, 0.52% active;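 active = mean inhibition of at least 75% with every replicate also reaching 75%; inconclusive = mean inhibition at least 75% but some replicate below; inactive = mean inhibition below 75%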;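 also: 0% = median of neutral control wells and 100% = pilot-screen positive control compound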
* hit, by the source's call; ? = inconclusive; · = no result shown. Only some compounds are listed: those with a hit (about 2% of all), similar ones and a draw of the others.

SMILES	Beta apoptosis	Jurkat NFkB inh	Calb FLC	697 NFkB inh	Shn3 inh set2
O=S(=O)(Nc1cccc2cccnc12)c1ccc(S(=O)(=O)N2CCCC2)cc1	53	-14	96*	8	27
CC(C)[n+]1ccn(C2=C([O-])c3ccccc3C(=O)/C2=N\S(=O)(=O)c2ccccc2)c1	54	-10	26	11	-9
COc1cc(OC)c(OC)cc1CNc1cc(C)ccc1OC	46	-13	6	-41	89*
O=C(Nc1cc(Sc2ccccn2)cc([N+](=O)[O-])c1)c1ccc(Cl)cc1	75*	21	0	-42	79
O=C(Nc1ccccc1)Nc1cc(OCC(F)(F)F)cc(OCC(F)(F)F)c1	·	·	-13	·	93*
Cc1ccc(Cn2c(C)c(C(=O)NCc3ccc4c(c3)OCO4)sc2=O)cc1	·	·	·	·	7
Fc1ccc(-n2nnnc2-c2cnc(-c3cccs3)nc2C(F)(F)F)cc1	26	12	-8	-45	90*
O=C(CCCCCN1C(=O)[C@@H]2Cc3ccccc3CN2C1=O)Nc1cccc(F)c1	-1	12	0	4	16
COc1ccc2nc(C)cc(N/N=C/c3cccc(OC)c3O)c2c1	29	-23	-14	1	11
COc1ccc(C(CCN2CCCCC2)c2c(OC)cc(OC)c3c(-c4ccccc4)cc(=O)oc23)cc1 (configuration not stated)	86*	15	-10	1	12
Cc1ccc(-c2cc3cccc[n+]3cc2-c2ccc(C)cc2)cc1	110*	50	-2	-81	82
CCc1c(C)nc2[nH]ncn2c1=O	·	·	·	·	-3
O=C1N(Cc2ccccc2)CC2(Br)COCOC12O (configuration not stated)	·	·	·	·	-11
CCC(=O)Nc1nnc(SCC(=O)Nc2cccc(Cl)c2)s1	-1	4	6	8	5
O=C1C=C(Nc2ccccc2O)c2ccccc2C1=O	113*	27	-5	-6	25
CCn1c(=O)cc(OCC(=O)Nc2ccc3c(c2)OCCO3)c2ccccc21	5	-1	-2	31	-14
CCN1CCN(S(=O)(=O)c2ccc(-c3cc(C)no3)s2)CC1	-10	4	-3	16	-11
CC(OC(=O)c1ccc(S(C)(=O)=O)c([N+](=O)[O-])c1)C(=O)NC1C2CC3CC(C2)CC1C3 (configuration not stated)	·	·	·	·	98*
COC(=O)[C@H](CC(C)C)N(Cc1ccccc1)S(=O)(=O)N(Cc1ccc(OC)cc1)[C@@H](CC(C)C)C(=O)OC	116*	16	·	-7	25
COc1ccc(NC(=O)Nc2nc(C(N)C3CCCCC3)cs2)cc1 (configuration not stated)	·	·	·	·	-36
CNS(=O)(=O)c1ccc(C(=O)NCC(=O)NC(C)c2cccs2)cc1 (configuration not stated)	-8	-5	·	3	-11
COc1ccc(CN(C)C(=O)c2ccc(NS(=O)(=O)c3ccc(F)cc3)cc2)c(OC)c1OC	95*	11	4	10	22
N/C(Cc1ccc(Cl)c(Cl)c1)=N\OC(=O)c1cccs1	-4	-9	101*	0	-29
Oc1ccc(COCc2ccccc2)c2cccnc12	99*	-14	1	-67	51
Fc1ccccc1-c1nnc2ccc3ccccc3n12	-1	0	10	-5	8
SMILES	Beta apoptosis	Jurkat NFkB inh	Calb FLC	697 NFkB inh	Shn3 inh set2
C#CCOCCOCCOCCNc1nc(N2CCN(C(=O)CCCCCCCCCCNC(=O)[C@H](CCCCN)n3cc(C[C@@H](C)CC)nn3)CC2)nc(N2CCN(C(=O)CCCCCCCCCCNC(=O)[C@H](CCCCN)n3cc(C[C@@H](C)CC)nn3)CC2)n1	114*	·	-5	·	-16
CCN(CC)S(=O)(=O)c1ccc(NC(=O)Nc2cccc(C(F)(F)F)c2)cc1	98*	8	-1	-35	96*
CCOC(=O)[C@@H]1[C@H]2COc3ccc(Br)cc3[C@H]2N2C(=O)N(c3ccc(C)cc3)C(=O)[C@]12C	2	7	10	2	-21
O=C(O)CCCCCn1c(O)c(C=C2N=c3ccccc3=N2)sc1=S	·	-2	83*	-36	-31
COc1ccc(-c2sc3ccccc3c2-c2ccc(OCCN(C)C)cc2)cc1	76*	-10	·	20	51
CN(c1ccccc1)c1ccc(/C=C/[N+](=O)[O-])cc1	89*	·	18	·	94*
Cn1c(/C=C/c2ccc(Br)cc2)c([N+](=O)[O-])c(=O)n(C)c1=O	-8	11	6	-22	6
Cc1ccc([C@@H]2CC(=O)[C@@H]3CN(S(=O)(=O)c4ccccc4C)[C@H](c4ccc(Cl)cc4)C[C@@H]3N2S(=O)(=O)c2ccc(C)cc2)cc1	·	·	·	·	91*
CC1(c2ccc(NC(=O)c3ccccc3F)cc2)CC1(Cl)Cl (configuration not stated)	5	-113	-19	-142	-122
CCN(CC)C(CNS(=O)(=O)c1ccc(Cl)cc1)c1ccccc1 (configuration not stated)	5	0	14	-9	5
C/C(=N\NC(=O)COc1cccc(Br)c1)c1ccc2c(c1)OCCO2	-6	-14	·	0	5
COc1ccc(OC)c2c1C(=O)c1ccccc1C2=O	-7	11	-1	8	·
O=C(CCS(=O)(=O)c1cccc2nsnc12)N1CCN(C(=O)c2ccco2)CC1	-2	17	57*	5	9
Cc1cc(C(=O)CN2C(=O)NC(C)(c3ccccc3)C2=O)c(C)n1CC1CCCO1 (configuration not stated)	0	3	-4	1	-5
CCc1nnc(NC(=O)COc2ccc(N(C)S(=O)(=O)c3ccc(C)cc3)cc2)s1	·	·	35	·	8
Cc1nc2sc(C(c3cccc(F)c3)N3CCCCC3)c(O)n2n1 (configuration not stated)	-5	-4	3	-10	8
Cn1c(=O)c([N+](=O)[O-])c(Cl)c2ccccc21	·	·	1	·	97*
CC(Sc1nc(C(F)(F)F)nc2ccccc12)C(=O)NC1CCCC1 (configuration not stated)	·	-1	·	9	-15
Cc1oc(-c2cccs2)nc1CN1CCN(Cc2ccc(F)c(F)c2)C(CCO)C1 (configuration not stated)	1	0	84*	10	-19
Cc1cccc(N2C(=S)N=C(Nc3c(C)cccc3C)C23CCOC(C)(C)C3)c1 (configuration not stated)	82*	-3	1	-8	-9
Cn1c(=O)n(C)c2cc(NC(=O)Cc3ccccc3[N+](=O)[O-])ccc21	-1	2	4	10	1
COc1cccc2sc(=NC(=O)CS(=O)(=O)c3ccc(Cl)cc3)n(C)c12	·	40	99*	-34	88*
O=C(NCc1nnc(SCC(=O)N2CCOCC2)o1)c1c(F)cccc1Cl	-15	9	-16	20	1
Cc1nc2sc(C(c3cccc(F)c3)N3CCCC(C)C3)c(O)n2n1 (configuration not stated)	1	-2	85*	2	5
Cc1cc[n+](C(C)C(=O)c2ccc(-c3ccccc3)cc2)cc1 (configuration not stated)	99*	45	-18	15	24
CCn1c(COc2ccc(=O)n(-c3ccccc3)n2)nnc1SCc1cccc(OC)c1	-4	-9	85*	-42	-13
COc1ccc2c(c1)/C(=N/N1C(=O)c3ccccc3C1=O)C(=O)N2	-8	0	-1	15	·
Cn1cc(/C=C/c2cc[n+](C)cc2)c2cc(F)ccc21	69	·	?	·	9
